High-throughput results: PubChem, National Center for Advancing Translational Sciences (NCATS)
Most compounds without a hit are left out; they make up all but 2.2% or so of the library.
aSyn yeast inh: qHTS of alpha-syn Inhibitors | Yeast expressing alpha-synuclein, growth rescue, BacTiter-Glo, 24 h | hit rate 0.14% among 370,000 | Potency, µM (series often up to 46.1 µM), hits mostly activators | AID 652106, 2013; further: nearly all actives have a fitted effect of over 65% in size
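Rescue of yeast growth: cells expressing toxic alpha-synuclein, induced in galactose at OD600 0.02, incubated with compound 24 h at 30 C. ATP luminescence quantified growth; inhibitors of toxicity appear as activators.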
TDP43 rescue: qHTS of TDP-43 Inhibitors; hit rate 1.8% among 410,000; AID 652104, 2013; TDP-43 expressing yeast growth rescue, BacTiter-Glo, 24 h; Potency, µM (highest dose often 46.1 µM), actives largely listed as activators; further: nearly all actives have a fitted effect of over 50% in size
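Readout is BacTiter-Glo luminescence of cell growth, so inhibitors register as activators. TDP-43-expressing yeast at OD600=0.02 in galactose medium, after raffinose pregrowth to mid-log, were incubated with compound for 24 hr at 30 deg C.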
FUS suppressor: qHTS for Suppressors of FUS Proteinopathy: Primary screen using FUS-linked yeast assay; S. cerevisiae FUS-expressing, growth rescue, OD600, 24 h; Potency, µM (highest dose often 76.6 µM), actives largely listed as activators; hit rate 0.24% among 390,000; AID 1347120, 2019; further: nearly all actives have a fitted effect of over 55% in size
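Steps: raffinose overnight preculture; dilution to OD 0.005 in 2% galactose minimal medium; compound addition (concentration series); 24hr at 30C, 99% humidity; absorbance read at 600 nm.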
Mito fusion act: qHTS Assay for Small Molecule Inhibitors of Mitochondrial Division or Activators of Mitochondrial Fusion; S. cerevisiae fusion-defective mutant growth rescue, CellTiterGlo 48 h; Potency, µM (doses to about 46.1 µM), usual class: activators; hit rate 0.23% among 320,000; AID 485298, 2010; further: nearly all actives have a fitted effect of over 45% in size
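Growth-rescue viability read-out: after 48 h at the non-permissive 37C in glycerol/ethanol YPEG, yeast mitochondrial fusion mutants are measured by CellTiterGlo luminescence; compounds (23 nl pinned per well) restoring growth score as division inhibitors or fusion activators.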
Abeta yeast res: qHTS for compounds that reverse cellular toxicity of Amyloid beta (A-beta) peptide in yeast: Primary Screen. yeast expressing A-beta42, growth rescue, OD600, 48 h; response scale: 0% DMSO, 100% iron-clioquinol control. hit rate 0.063% among 410,000. Potency, µM (top dose mostly 46.1 µM), most hits filed as activators; further: nearly all actives have a fitted effect of over 55% in size
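Yeast A-beta toxicity model in growth medium with pinned compounds, 48 h at 30 C; growth read as absorbance at 600 nm. Normalized to FeCl3/clioquinol equimolar mix (positive) and DMSO (negative).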
Numbers stand for hits; . = inactive; ? = inconclusive; / = not tested or not shown; [ ] = dose if it differs, or a comment. The call rests on the fitted dose curve; in most records, active means well fitted curve in the direction sought with a large enough effect; inconclusive means small, poorly fitted or top-dose-only effect, or another doubt; inactive means no such curve, though single readings can be large; an effect the other way counts as inactive or inconclusive.

SMILES	aSyn yeast inh	TDP43 rescue	FUS suppressor	Mito fusion act	Abeta yeast res
O=S(=O)(NCc1ccco1)c1ccc2ccccc2c1	.	?	.	.	.
C(=C\c1ccnc2ccccc12)/c1ccc(N2CCOCC2)cc1	.	/	/	/	/
COC(=O)C[C@H]1CC[C@@H]2[C@H](COc3ccc(NC(=O)c4ccccc4OC)cc3C(=O)N2C)O1	/	/	.	/	/
C/C(Cl)=C\Cn1c(O)c(N=NC(N)=S)c2ccccc21	.	18µM	.	.	.
O=C(Cn1ccn(-c2ccc(F)c(F)c2)c(=O)c1=O)NCc1ccccc1	/	.	.	/	.
COc1ccccc1-c1cc(C(F)(F)F)nc(N2CCOCC2)n1	.	22.4µM	.	.	.
c1ccc(-c2csc(Nc3ccccn3)n2)cc1	.	?	.	.	?
Cc1ccc(NC(=O)Nc2cccs2)c(Cl)c1	.	13µM	.	.	.
COC(=O)N1CCCc2cc(S(=O)(=O)N3CCN(c4ccccc4)CC3)ccc21	.	.	.	/	.
CC(C)(C)OC(=O)NCCCC[C@H](NC(=O)c1nc[nH]c1C(=O)NC1CCN(C(=O)OC(C)(C)C)CC1)C(=O)OC(C)(C)C	.	.	14.1µM	.	.
O=C(Cc1cccc2ccccc12)NO	.	/	/	/	/
CCCOc1ccc(C(=O)NNC(=S)NC(=O)c2ccccc2)cc1	.	?	.	.	.
Nc1c(-c2ccccc2)cnn1-c1cccc(Cl)c1	.	15.8µM	.	.	.
COc1ccccc1C(=O)NC1CCCCN(Cc2ccc(Cl)cc2)C1=O (stereo not given)	/	/	.	/	/
COc1cccc(OCCNc2cc(N3CCOCC3)ccc2[N+](=O)[O-])c1	.	17.8µM	.	.	.
CCC(=O)NC(c1cccs1)c1cc(Cl)c2cccnc2c1O (stereo not given)	.	.	.	.	.
CNc1ccc(/C=C/c2ccnc3ccccc23)cc1	.	/	/	/	/
COc1ccccc1-c1cc(-c2ccc(O)cc2)nc(N)c1C#N	.	32µM	.	.	.
O=[N+]([O-])c1ccc(Sc2ccncn2)c([N+](=O)[O-])c1	.	35.5µM	.	/	.
COc1ccccc1C(=O)O/N=C(\N)c1ccc(Cl)cc1	.	14.1µM	.	.	.
CN(C)c1ccc(/C=C2\C(Cl)=Cc3ccccc32)cc1	.	/	/	/	/
COc1ccc(C2(c3ccc(OC)cc3)NC(=O)N(CC(=O)NC3(C#N)CCCC3)C2=O)cc1	.	.	/	.	.
OCCN1CCN(c2ncnc3scc(-c4ccc(F)cc4)c23)CC1	.	.	.	.	.
C[C@@H](C(=O)NCCc1ccccc1F)N1C(=O)N2CCc3c([nH]c4ccccc34)[C@@]2(C)C1=O	?	.	.	.	.
Cc1cccc(Nc2nc(N)c([N+](=O)[O-])c(NCc3ccco3)n2)c1	.	14µM	?	?	.
SMILES	aSyn yeast inh	TDP43 rescue	FUS suppressor	Mito fusion act	Abeta yeast res
Cc1cc(C)nc(N(C#N)Cc2ccc(Br)cc2)n1	.	14µM	.	?	.
Cc1ccc(NC(=O)CSc2nnc(-c3cc4occc4n3C)n2-c2ccccc2C)c(C)c1	/	.	.	/	.
COCCCN1C(=O)[C@H](CC(=O)N2CCCC2)[C@]2(C(=O)OC)CCCCC=C12	/	/	.	/	/
O=C(NCc1c(F)cccc1F)C1C2C=CC3(CN(Cc4ccccc4)C(=O)C13)O2 (stereo not given)	/	/	.	/	/
COc1ccc(N2CCN(c3nc4ccccc4nc3NS(=O)(=O)c3ccccc3)CC2)cc1	.	20µM	.	.	.
Oc1cccc(-c2csc(C(O)(c3ccccc3)C(F)(F)F)n2)c1 (stereo not given)	?	22.4µM	.	/	.
Cc1cccc(N2CCN(C(=O)C3CCN(C(=O)c4cc5sccc5n4C)CC3)CC2)c1C	/	35µM	?	/	?
COc1ccc(Cl)cc1NC(=O)C1CCCN(c2ncnc3c2nc2n3CCCCC2)C1 (stereo not given)	.	14.1µM	.	.	.
COC(=O)c1ccc(Cl)c(NS(=O)(=O)c2ccc3c(c2)OCCO3)c1	.	25.1µM	.	.	.
CCOC(=O)/C(C#N)=C1/SC(CC)C(=O)N1c1ccc(Br)cc1 (stereo not given)	.	.	?	.	.
COc1ccc(C(C)(O)c2nc(-c3cccc(C#N)c3)cs2)cc1 (stereo not given)	?	.	.	/	.
COc1ccc(-n2cnc3scc(-c4ccccc4)c3c2=O)cc1	.	11.2µM	.	.	.
COc1ccc(-n2cnc3scc(-c4ccc(OC)c(OC)c4)c3c2=O)cc1	.	.	.	.	.
CCCn1c(C)cc(C(=O)COc2ccc(-c3nnco3)cc2)c1C	.	28µM	.	.	.
CCC(C)c1ccc(C(C)NC(=S)NCc2ccc(F)cc2)cc1 (stereo not given)	.	.	.	.	3.5µM
O=S(=O)(NCc1ccco1)c1cnc(Cl)c(Br)c1	?	14µM	/	.	.
NC(=S)N/N=C/c1cccc(/C=N/NC(N)=S)c1	.	.	.	.	.
C/C(=N\NC(N)=S)C1C2C3CC4C5CC(C42)C1C53 (stereo not given)	.	14µM	.	.	?
COc1ccc(OC)c(-c2cc(C3CCN(c4ncccc4[N+](=O)[O-])CC3)[nH]n2)c1	?	?	?	.	.
C=CCN(C)C(C#Cc1ccccc1)Cc1ccccc1 (stereo not given)	/	/	.	/	/
O=C(Nc1cccc(F)c1)c1cccnc1NCCc1ccccc1	.	.	.	?	.
CCCCn1c(SCC(=O)c2ccc(O)c(O)c2)nc2ccsc2c1=O	.	20µM	/	.	.
COc1cc(OC)c(C(=O)OCN2C(=O)c3ccccc3C2=O)cc1OC	.	.	.	.	.
CC(=O)Nc1nc2ccc(Br)cc2s1	.	12.6µM	.	.	.
N#CC(C#N)=C1C=CC=CN1/C(=C\c1ccccc1)C(=O)c1cccs1	?	4.5µM	.	.	.
SMILES	aSyn yeast inh	TDP43 rescue	FUS suppressor	Mito fusion act	Abeta yeast res
Nc1ccn(Cc2cccc(F)c2)n1	.	.	.	.	.
CC(C)(C)C(=O)Nc1nnc(SCc2ccc(F)cc2)s1	/	17.8µM	.	.	?
COc1ccc(C2=CC(=O)C[C@H](c3ccc(OC)c(OC)c3)C2)cc1	.	.	.	.	.
CCOc1ccc(CNC(=O)Cn2ccc3cc(S(=O)(=O)N4CCCCCC4)ccc32)cc1	.	.	.	.	.
CC(C)CN(CC(C)C)c1nc(-c2ccc(Cl)cc2)nc2ccccc12	.	35µM	.	/	.
COc1ccc([N+](=O)[O-])cc1NC(=O)C(C)OC(=O)Cc1ccc(OC)c(OC)c1 (stereo not given)	.	?	/	/	.
O=C(Cc1ccc(Br)cc1)NO	.	/	/	/	/
O=S(=O)(c1cccc(Br)c1)N1CCN(c2nc(-c3cccs3)nc3ccccc23)CC1	.	/	/	/	/
COc1cccc(Cc2nc3ccccc3nc2SCC(=O)N2CCN(c3ccccc3)CC2)c1	/	.	.	/	.
